# Measurements reported in PubChem BioAssay (EPA / NIEHS).
# Activity calls are given as the source filed them. Rule for the calls: active = hit-call score of the fitted dose curve at least 0.9, where 1 is the maximum; inactive = score below 0.9.
# Assay: ATG_NFI_CIS: Attagene CIS-FACTORIAL HepG2 Assay for human Nuclear Factor I (NFI) (AID 2282989)
# Conditions: HepG2 cis-regulatory reporter, NFI response element transcription; actives raise or lower the signal
# Description: ATG_CIS is a cell-based, multiplexed-readout assay that uses HepG2, a human liver cell line, with measurements taken at 24 hours after chemical dosing in a 24-well plate.ATG_NFI_CIS is one of 52 assay component(s) measured or calculated from the ATG_CIS assay. It is designed to make measurements of mRNA induction, a form of inducible reporter, as detected with fluorescence intensity signals by Reverse transcription polymerase chain reaction (RT-PCR) and Capillary electrophoresis technology.Data from the assay component ATG_NFI_CIS was analyzed into 1 assay endpoint. This assay endpoint, ATG_NFI_CIS, was analyzed with bidirectional fitting relative to DMSO as the negative control and baseline of activity. Using a type of inducible reporter, measures of mRNA for gain or loss-of-signal activity can be used to understand the reporter gene at the transcription factor-level as they relate to the gene NFIA. Furthermore, this assay endpoint can be referred to as a primary readout, because this assay has produced multiple assay endpoints where this one serves a reporter gene function. To generalize the intended target to other relatable targets, this assay endpoint is annotated to the dna binding intended target family, where the subfamily is nuclear factor I.
# Human liver HepG2 cells are transiently transfected with multiple reporter transcription units (MRTUs) in 6-well plates using FuGene 6 reagent (Roche; 3 ml FuGene/1 mg DNA). The MRTU constructs are regulated by a cis-regulating element (promoter). […] A major difference between the CIS and TRANS system is that in CIS activities of endogenous TFs are measured, whereas the TRANS assay evaluates changes in activities of exogenous, chimeric NR-Gal4 proteins. […] At the end of 24 hour incubation, total RNA was isolated using TriZol reagent (Invitrogen). The isolated RNA is then reverse-transcribed using oligo(dT) primer and Mo-MLV reverse transcriptase (Invitrogen) with DNAse I (Ambion) treatment for 30 min. The one-tenth of the produced cDNA was amplified by PCR using Taq DNA polymerase (Invitrogen) and two reporter sequence-specific primers. The PCR products were fluorescently labeled by primer extension with 6-arboxyfluorescein (6-FAM) 5'-labeled reporter sequence-specific primer (2 min at 95 C, 20 s at 68 C and 10 min at 72 C) and these products were digested with 5U of HpaI (New England Biolabs) for 2h at 37 C. The fragments were purified using Qiaquick PCR columns (Qiagen), analyzed on an ABI 3130xL genetic analyzer (Applied Biosystems) with peak positions identified by using a set of X-rhodamine (ROX)-labeled MapMarker1000 molecular weight standards (BioVentures). The raw capillary electrophoresis data was processed using Attagraph software (Attagene).
Compound,outcome,AC50
CC1CCC(=O)C1=O (stereo not given),inactive,–
[Cl][Eu]([Cl])[Cl],inactive,–
C1CCSC1,inactive,–
COc1ccc(C(=O)c2ccccc2)c(O)c1,inactive,–
CC(=O)OCc1ccccc1,inactive,–
C=CCCCCCCCCO,inactive,–
CC(C)(CO)C(O)C(=O)NCCCO (stereo not given),inactive,–
Cc1ccc(S(=O)(=O)N=C=O)cc1,inactive,–
C=C(C)C(=O)OCC(O)COc1ccc(C(C)(C)c2ccc(OCC(O)COC(=O)C(=C)C)cc2)cc1 (stereo not given),inactive,–
Oc1ccc(/C=C/c2cc(O)cc(O)c2)cc1,inactive,–
CC(Cl)COP(=O)(OCC(C)Cl)OCC(C)Cl (stereo not given),inactive,–
CCCCC(CC)COS(=O)(=O)O (stereo not given),inactive,–
C=CCNCC=C,inactive,–
CC(=O)CCC1=C(C)CCCC1(C)C,inactive,–
O=C(C=Cc1ccccc1)OCCc1ccccc1,inactive,–
Cc1cc(C)n(CO)n1,inactive,–
CCC1(C)C(=O)N(Cl)C(=O)N1Cl (stereo not given),–,60.6 µM (active)
CC(C)C(=O)OCCc1ccccc1,inactive,–
N#CC1(N)CCCCC1,inactive,–
CCCCOC(=O)C(C)CC (stereo not given),inactive,–

Compound,outcome,AC50
CCNc1nc(NC(C)(C)C)nc(OC)n1,inactive,–
O=C1c2ccccc2C(=O)c2cc(S(=O)(=O)O)ccc21,inactive,–
CCCCOCCOC(=O)COc1ccc(Cl)cc1Cl,inactive,–
CCCCNC(=S)NCCCC,inactive,–
COC(Cc1ccccc1)OC,inactive,–
CC(=O)OCCc1ccccc1,inactive,–
CC(c1cc(C(C)(C)C)cc(C(C)(C)C)c1O)c1cc(C(C)(C)C)cc(C(C)(C)C)c1O,inactive,–
CCCCCCCCCCCCCc1ccccc1,inactive,–
CCCCC1C(=O)N(c2ccccc2)N(c2ccccc2)C1=O,inactive,–
O=C(Cl)c1ccc(C(=O)Cl)cc1,inactive,–
CC(C)(C)N,inactive,–
Nc1nc(N)nc(-c2ccccc2)n1,inactive,–
C=CCCCCCCCCC=O,inactive,–
C=C1C[C@H]2[C@@H]3C=C(C)C4=CC(=O)CC[C@]4(C)[C@H]3CC[C@]2(C)[C@@]1(OC(C)=O)C(C)=O,–,106 µM (active)
CC(C)(C)C1CCC(=O)CC1,inactive,–
CC(=O)OC1CCCCC1,inactive,–
CCCCOCC(C)O (stereo not given),inactive,–
CCCCCC[C@@H](O)C/C=C\CCCCCCCC(=O)OCC(O)CO (stereo not given in full),inactive,–
Cn1ccnc1,inactive,–
CC/C=C\CCOC(=O)c1ccccc1O,inactive,–
